Experimental data taken from PubChem BioAssay (NCI).
About 83,000 compounds went through this panel and 20% of them were active in at least one assay; those are over-represented in the sample as a whole.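 The endpoint reported here, percent growth, reads 100 for growth as untreated, 0 for no net growth and -100 for all cells dead.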 A number with no mark means an inactive call. Calls of active or inactive are those of the source. The calls were made as follows: active = growth percent below 10; inactive = the rest.

Columns and labels:
Test in all cases: NCI-60 one-dose screen, 48 h (100 = growth as untreated, 0 = no growth, -100 = all killed)
Details in all cases: 10 µM unless noted
SR leukemia = tested on: SR leukemia
RPMI-8226 leukemia = tested on: RPMI-8226 leukemia
OVCAR-8 ovarian = tested on: OVCAR-8 ovarian
OVCAR-5 ovarian = tested on: OVCAR-5 ovarian
OVCAR-4 ovarian = tested on: OVCAR-4 ovarian
SK-OV-3 ovarian = tested on: SK-OV-3 ovarian
IGROV1 ovarian = tested on: IGROV1 ovarian
OVCAR-3 ovarian = tested on: OVCAR-3 ovarian
HS 578T breast = tested on: HS 578T breast
NCI/ADR-RES ovarian = tested on: NCI/ADR-RES ovarian
T-47D breast = tested on: T-47D breast
BT-549 breast = tested on: BT-549 breast
MDA-MB-435 melanoma = tested on: MDA-MB-435 melanoma
SW-620 colon = tested on: SW-620 colon
MCF7 breast = tested on: MCF7 breast
HCT-116 colon = tested on: HCT-116 colon
HCC-2998 colon = tested on: HCC-2998 colon
KM12 colon = tested on: KM12 colon

SMILES	growth (SR leukemia)	growth (RPMI-8226 leukemia)	growth (OVCAR-8 ovarian)	growth (OVCAR-5 ovarian)	growth (OVCAR-4 ovarian)	growth (SK-OV-3 ovarian)	growth (IGROV1 ovarian)	growth (OVCAR-3 ovarian)	growth (HS 578T breast)	growth (NCI/ADR-RES ovarian)	growth (T-47D breast)	growth (BT-549 breast)	growth (MDA-MB-435 melanoma)	growth (SW-620 colon)	growth (MCF7 breast)	growth (HCT-116 colon)	growth (HCC-2998 colon)	growth (KM12 colon)
Cc1nccc2c3ccc(OCc4cn(-c5ccc(Cl)cc5)nn4)cc3n(CCCc3ccccc3)c12	-34.1% (active)	7.63% (active)	-33.2% (active)	43.4%	-51.1% (active)	53.2%	34%	26.6%	-35.7% (active)	-44.1% (active)	74.7%	31.8%	27.8%	12.9%	20.2%	31.7%	70.9%	35.2%
CC(=O)N1c2ccccc2NC2=C(C(=O)N(Cc3ccccc3)C2(C)C)C1c1ccco1 (stereo not drawn)	23.3%	23.4%	26.1%	25.9%	48.8%	22.7%	26.8%	-7.66% (active)	10.7%	82.9%	35.1%	47.6%	-56.2% (active)	21.7%	15.3%	7.52% (active)	3.73% (active)	14.8%
CN1CCN(C(=O)[C@]2(C)CC[C@]3(C)CC[C@]4(C)C(=CC(=O)[C@@H]5[C@@]6(C)CCC(=O)NC(C)(C)[C@@H]6CC[C@]54C)[C@@H]3C2)CC1	77.6%	99.7%	99.8%	110%	92.1%	91%	99.9%	101%	88.1%	96.6%	79.9%	87.2%	100%	96.4%	91.8%	93.1%	113%	98.1%
CC(=O)c1c[nH]c2ccc(-c3ccnc(Nc4ccc(NC(=O)C5CCCC5)c(CN5CCOCC5)c4)n3)cc12	3.58% (active)	-42.2% (active)	7.02% (active)	-11.6% (active)	-14% (active)	10.6%	-14.8% (active)	-7.43% (active)	-27.7% (active)	-4.77% (active)	-0.198% (active)	-7.17% (active)	-76% (active)	0.153% (active)	-38.1% (active)	0.944% (active)	-31.4% (active)	-64.1% (active)
C[C@H]1[C@H](C)CC[C@]2(CO)CC[C@]3(C)C(=CC[C@@H]4[C@@]5(C)CCCNC(C)(C)[C@@H]5CC[C@]43C)[C@H]12	-49.9% (active)	-39.7% (active)	9.93% (active)	28.4%	18.5%	69.6%	-57.9% (active)	6.84% (active)	10.5%	17.6%	1.1% (active)	-66% (active)	-73.9% (active)	-69.6% (active)	-29.4% (active)	-94.7% (active)	-38.7% (active)	0.124% (active)
CN1CCN(c2cnc(C(=O)Nc3cc(F)cc4cccnc34)cn2)CC1	24.5%	49.2%	63.8%	62.7%	8.94% (active)	96.9%	8.45% (active)	9.25% (active)	69.2%	56.5%	28.5%	62.2%	74.5%	39.6%	9.71% (active)	9.87% (active)	93%	95%
COc1cc(-c2cc(=O)oc3cc(O)ccc23)cc(OC)c1OC	97.6%	41.8%	84.9%	103%	73%	135%	94%	88.4%	88.5%	88.3%	83.5%	97.4%	100%	96%	94%	86.5%	100%	85.7%
Cc1ccc(C2CC(c3cccc(Nc4ccncc4)c3)=NN2c2cc(Cl)cc(Cl)c2)cc1 (stereo not drawn)	1.17% (active)	16.1%	-36.5% (active)	71.1%	15%	83.4%	15.3%	61.7%	62.6%	52.1%	80.3%	101%	-63.2% (active)	-58% (active)	-45.1% (active)	-78.1% (active)	-77.7% (active)	-67.5% (active)
CC(Oc1ccc(C(=O)NS(=O)(=O)C(C)(C)C)cc1C(F)(F)F)c1ccc(Oc2ccccc2)cn1 (stereo not drawn)	25.9%	94.8%	75.2%	101%	93.1%	104%	64.8%	8.07% (active)	60.4%	83%	60.5%	67.2%	-4.12% (active)	58.4%	38.9%	60.1%	86.9%	52.7%
Clc1nc(Nc2ccccc2)nc(Nc2ccccc2)n1	45.8%	82.8%	112%	101%	86.1%	96.5%	91.9%	103%	121%	94.6%	76.1%	90.5%	108%	108%	92.4%	93.2%	93.3%	102%
CCCNC(=O)Oc1ccc(/C(=C(\C)c2ccccc2)c2ccc(OCCN3CCCCC3)cc2)cc1	9.19% (active)	57.7%	75.3%	78.2%	83%	79.3%	84.8%	75.6%	66.8%	77.2%	38.7%	69.8%	78.8%	80.8%	27.9%	46.5%	86.9%	58.9%
CC(=O)OCCCCCNc1ccccc1	88.4%	111%	108%	97.5%	92.8%	109%	118%	105%	107%	102%	103%	102%	111%	101%	109%	113%	107%	94.6%
COc1ccc(C(O)c2cc3c(N)c(C(=O)Nc4ccccc4)sc3nc2C)cc1 (stereo not drawn)	-15.3% (active)	5.81% (active)	8.92% (active)	27.1%	42.6%	-9.84% (active)	12.6%	-16.7% (active)	3.96% (active)	13.7%	51.7%	31.6%	-15.1% (active)	19.3%	13.4%	6.95% (active)	9.2% (active)	3.05% (active)
NC(=O)c1cccc(-c2cc(C(N)=O)ccc2Cl)c1	2.33% (active)	14.3%	28.9%	51.3%	58.6%	88.9%	49.3%	-0.229% (active)	5.29% (active)	19%	33.9%	57.9%	-27.6% (active)	21.1%	23.5%	25.4%	57.7%	30.8%
O=[N+]([O-])c1cccc(-c2nc(-c3ccc(Cl)cc3Cl)cn2-c2ccccc2)c1	-65% (active)	61.7%	-59.2% (active)	12.1%	-93.3% (active)	33.4%	29.7%	-55.9% (active)	-38.8% (active)	-1.46% (active)	15.6%	176%	-39.5% (active)	-52.4% (active)	20.7%	-93.2% (active)	-1.15% (active)	-64.4% (active)
CCOC(=O)N1CCc2c(sc3nc4nc[nH]n4c(=O)c23)C1	101%	98.2%	103%	110%	109%	96.7%	91.4%	105%	95.8%	97%	88.9%	95.8%	103%	102%	93.5%	95.7%	98.6%	97.1%
